# Measurements taken from PubChem BioAssay (EPA / NIEHS).
# Activity calls are given as the source filed them. Rule for the calls: active = hit-call score of the fitted dose curve at least 0.9, where 1 is the maximum; inactive = score below 0.9.
# Assay: ATG_Ets_CIS: Attagene CIS-FACTORIAL HepG2 Assay for human Erythroblast Transformation Specific (ETS) (AID 2282941)
# Settings: HepG2 ETS cis-reporter transcription, actives raise or lower the signal
# Protocol: ATG_CIS is a cell-based, multiplexed-readout assay that uses HepG2, a human liver cell line, with measurements taken at 24 hours after chemical dosing in a 24-well plate.ATG_Ets_CIS is one of 52 assay component(s) measured or calculated from the ATG_CIS assay. It is designed to make measurements of mRNA induction, a form of inducible reporter, as detected with fluorescence intensity signals by Reverse transcription polymerase chain reaction (RT-PCR) and Capillary electrophoresis technology.Data from the assay component ATG_Ets_CIS was analyzed into 1 assay endpoint. This assay endpoint, ATG_Ets_CIS, was analyzed with bidirectional fitting relative to DMSO as the negative control and baseline of activity. Using a type of inducible reporter, measures of mRNA for gain or loss-of-signal activity can be used to understand the reporter gene at the transcription factor-level as they relate to the gene ETS1. Furthermore, this assay endpoint can be referred to as a primary readout, because this assay has produced multiple assay endpoints where this one serves a reporter gene function. To generalize the intended target to other relatable targets, this assay endpoint is annotated to the dna binding intended target family, where the subfamily is winged helix-turn-helix.
# Human liver HepG2 cells are transiently transfected with multiple reporter transcription units (MRTUs) in 6-well plates using FuGene 6 reagent (Roche; 3 ml FuGene/1 mg DNA). The MRTU constructs are regulated by a cis-regulating element (promoter). […] A major difference between the CIS and TRANS system is that in CIS activities of endogenous TFs are measured, whereas the TRANS assay evaluates changes in activities of exogenous, chimeric NR-Gal4 proteins. […] At the end of 24 hour incubation, total RNA was isolated using TriZol reagent (Invitrogen). The isolated RNA is then reverse-transcribed using oligo(dT) primer and Mo-MLV reverse transcriptase (Invitrogen) with DNAse I (Ambion) treatment for 30 min. The one-tenth of the produced cDNA was amplified by PCR using Taq DNA polymerase (Invitrogen) and two reporter sequence-specific primers. The PCR products were fluorescently labeled by primer extension with 6-arboxyfluorescein (6-FAM) 5'-labeled reporter sequence-specific primer (2 min at 95 C, 20 s at 68 C and 10 min at 72 C) and these products were digested with 5U of HpaI (New England Biolabs) for 2h at 37 C. The fragments were purified using Qiaquick PCR columns (Qiagen), analyzed on an ABI 3130xL genetic analyzer (Applied Biosystems) with peak positions identified by using a set of X-rhodamine (ROX)-labeled MapMarker1000 molecular weight standards (BioVentures). The raw capillary electrophoresis data was processed using Attagraph software (Attagene).
Compound,outcome,AC50
Clc1cccnc1,inactive,–
C=C(C)[C@@H]1CC=C(C)CC1,inactive,–
CCCCOC(=O)CCC(C)=O,inactive,–
Fc1ccc(Br)cc1,inactive,–
C=C(C)C1CC=C(C)CC1 (stereo not given),inactive,–
O=C(O)C(F)(F)C(F)(F)C(F)(F)C(F)(F)C(=O)O,inactive,–
c1ccc2sc(SSN3CCOCC3)nc2c1,inactive,–
COC(=O)C=Cc1ccccc1,inactive,–
CCCCC1C(=O)N(c2ccccc2)N(c2ccccc2)C1=O,inactive,–
O=C(Nc1ccccc1)c1cc(Cl)ccc1O,–,19.8 µM (active)
CC12CCC(CC1)C(C)(C)O2,inactive,–
CCCCC(C=O)CC (stereo not given),inactive,–
O=C(Cl)c1c(Cl)c(Cl)c(C(=O)Cl)c(Cl)c1Cl,inactive,–
N#Cc1ccc(C2CCCc3cncn32)cc1 (stereo not given),inactive,–
CC(C)(C)C1CCC(=O)CC1,inactive,–
CC1=NN(c2ccc(S(=O)(=O)O)cc2)C(=O)C1N=Nc1ccccc1 (stereo not given),inactive,–
CCCC=C(C=O)CC,inactive,–
Cc1cc(=O)[nH]c(=O)[nH]1,inactive,–
O=C(OCCc1ccccc1)c1ccccc1,inactive,–
c1ccc2cnccc2c1,inactive,–

Compound,outcome,AC50
C=CC(C)(CCC=C(C)C)OC(=O)C=Cc1ccccc1 (stereo not given),inactive,–
CCC(C)N (stereo not given),inactive,–
C=C(C)C(=O)OCCCCCCCCCCCC,inactive,–
O=C(Oc1ccccc1)c1ccccc1O,inactive,–
C=Cc1cccc(C)c1,inactive,–
CC/C=C\C/C=C\C/C=C\CCCCCCCC(=O)OC,inactive,–
CCOB(OCC)OCC,inactive,–
CCC1COC(=O)O1 (stereo not given),inactive,–
CCC1(C)C(=O)N(Cl)C(=O)N1Cl (stereo not given),inactive,–
CCCCCCCO,inactive,–
C=C[C@@]1(C)CC(=O)[C@]2(O)[C@@]3(C)[C@@H](O)CCC(C)(C)[C@@H]3[C@H](O)[C@H](OC(C)=O)[C@@]2(C)O1,inactive,–
CC(C)CCCCCOC(=O)CS,inactive,–
CO[Si](CCCS)(OC)OC,inactive,–
COc1ccc(C(=O)c2ccccc2)c(O)c1,inactive,–
O=C(O)CCCC(=O)O,inactive,–
CC(=O)OC(C)c1ccccc1 (stereo not given),inactive,–
CC(C)c1ccc(O)c(C(C)C)c1,inactive,–
CC1(C)[C@@H]2CC[C@@]1(C)C(=O)C2,inactive,–
Cc1ccc(S(=O)(=O)N=C=O)cc1,inactive,–
C1CCSC1,inactive,–
